Test results as given in PubChem BioAssay (NCATS).
Results filed as inconclusive are left out. Calls of active or inactive are those of the source. The call rests on the fitted dose curve; in most records, active means well fitted cell-killing curve with a large enough effect; inconclusive means small, poorly fitted or top-dose-only effect, or effect the other way; inactive means flat fitted curve, though single readings scatter.

What was measured:
Assay in all cases: Primary qHTS to identify gynecologic anti-cancer compounds using libraries of approved drugs and bioactive compounds (AID 1345084); further: nearly all actives have a fitted effect of over 55% in size
Hek293T = conditions: Gynecologic cancer cell panel viability, ATPlite luminescence, 48 h, control line for the selectivity index; series mostly up to 57.5 µM
Outline: (§1)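 Cells, 1,000 per well, plated 16 h, then exposed 48 h at 37 C to compounds. Viability by ATPlite luminescence after 15 min at room temperature.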

JEG-3 = conditions: Gynecologic cancer cell panel viability, ATPlite luminescence, 48 h; series mostly up to 57.5 µM
Outline: as §1

OV90 = conditions: Gynecologic cancer cell panel viability, ATPlite luminescence, 48 h; series mostly up to 57.5 µM
Outline: as §1

PA-1 = conditions: Gynecologic cancer cell panel viability, ATPlite luminescence, 48 h; series mostly up to 57.5 µM
Outline: as §1

SKOV3 = conditions: Gynecologic cancer cell panel viability, ATPlite luminescence, 48 h; series mostly up to 57.5 µM
Outline: as §1

Tov-21-G = conditions: Gynecologic cancer cell panel viability, ATPlite luminescence, 48 h; series mostly up to 57.5 µM
Outline: as §1

Tov112D = conditions: Gynecologic cancer cell panel viability, ATPlite luminescence, 48 h; series mostly up to 57.5 µM
Outline: as §1
On the % scale 0 is the no-effect control and ±100 the full control effect.

C/C=C(\C)C(=O)OC1C(C)OC(OC2C(C)OC(OC3CCC4(C)C(=CCC5C4CCC4(C)C(C(C)OC6OC(COC7OC(CO)C(O)C(O)C7O)C(O)C(O)C6O)CCC54O)C3)CC2OC)C(O)C1OC (configuration not stated)
inactive: activity change, negative = cytotoxicity (Hek293T) 8.11% [at 11.6 µM] | activity change, negative = cytotoxicity (JEG-3) -0.0196% [at 11.6 µM] | activity change, negative = cytotoxicity (OV90) -0.455% [at 11.6 µM] | activity change, negative = cytotoxicity (PA-1) 9.3% [at 11.6 µM] | activity change, negative = cytotoxicity (SKOV3) -10% [at 11.6 µM] | activity change, negative = cytotoxicity (Tov-21-G) 3.11% [at 11.6 µM] | activity change, negative = cytotoxicity (Tov112D) -0.387% [at 11.6 µM]

COc1c(C(C)C)cc2c(c1O)[C@@]1(C(=O)O)CCCC(C)(C)C1CC2 (some centres not stated)
inactive: Potency (Hek293T) | Potency (JEG-3) | Potency (OV90) | Potency (PA-1) | Potency (SKOV3) | Potency (Tov-21-G) | Potency (Tov112D)

C=CC(C)(O)CC/C=C(\C)C(=O)O[C@H]1[C@H](O)[C@@H](CO)O[C@@H](OC(=O)[C@]23CCC(C)(C)CC2C2=CCC4[C@@]5(C)CC[C@H](O[C@@H]6O[C@H](CO[C@@H]7OC[C@H](O)[C@H](O)[C@H]7O[C@@H]7OC[C@@H](O)[C@H](O)[C@H]7O)[C@@H](O)[C@H](O)[C@H]6O)C(C)(C)C5CC[C@@]4(C)[C@]2(C)CC3)[C@@H]1OC1OC(C)C(O[C@@H]2OC[C@@H](O)[C@H](O[C@@H]3OC[C@@H](O)[C@H](O)[C@H]3O)[C@H]2O)C(O)C1O (some centres not stated)
inactive: activity change, negative = cytotoxicity (Hek293T) 2.18% [at 6.55 µM] | activity change, negative = cytotoxicity (JEG-3) -17.2% [at 6.55 µM] | activity change, negative = cytotoxicity (OV90) -3.63% [at 6.55 µM] | activity change, negative = cytotoxicity (PA-1) 3.75% [at 6.55 µM] | activity change, negative = cytotoxicity (SKOV3) 0% [at 6.55 µM] | activity change, negative = cytotoxicity (Tov-21-G) 5.83% [at 6.55 µM] | activity change, negative = cytotoxicity (Tov112D) 1.17% [at 6.55 µM]

CC(=O)O[C@H]1C[C@@H](OC(C)=O)C(C)(C)C2C[C@@H](O)[C@]3(C)C(CC[C@@]4(C)[C@H](C5=CC(=O)OC5O)C[C@H]5O[C@]543)[C@]21C (some centres not stated)
inactive: Potency (Hek293T) | Potency (JEG-3) | Potency (OV90) | Potency (PA-1) | Potency (SKOV3) | Potency (Tov-21-G) | Potency (Tov112D)

N#CC(OC1OC(COC2OC(CO)C(O)C(O)C2O)C(O)C(O)C1O)c1ccccc1 (configuration not stated)
inactive: Potency (Hek293T) | Potency (JEG-3) | Potency (OV90) | Potency (PA-1) | Potency (SKOV3) | Potency (Tov-21-G) | Potency (Tov112D)

OCCCCC#Cc1cncc(OC[C@@H]2CCN2)c1
inactive: Potency (Hek293T) | Potency (JEG-3) | Potency (OV90) | Potency (PA-1) | Potency (SKOV3) | Potency (Tov-21-G) | Potency (Tov112D)

CC(C)=C1CC[C@]23CO[C@H](C2)[C@@](O)(C(=O)O)CCC13 (some centres not stated)
inactive: Potency (Hek293T) | Potency (JEG-3) | Potency (OV90) | Potency (PA-1) | Potency (SKOV3) | Potency (Tov-21-G) | Potency (Tov112D)

CN(C)CCc1c[nH]c2ccc(CN3CCN(C)S3(=O)=O)cc12
inactive: Potency (Hek293T) | Potency (JEG-3) | Potency (OV90) | Potency (PA-1) | Potency (SKOV3) | Potency (Tov-21-G) | Potency (Tov112D)

C=C(C)[C@H]1O[C@H]2CC[C@@]3(C)[C@@](O)(CC[C@H]4[C@@H]5OC(C)(C)[C@H]6C[C@@H]7C(=C)Cc8c(Cl)cc9[nH]c(c5c9c8[C@@]76O)[C@@]43C)[C@]23O[C@@H]3[C@H]1O
inactive: Potency (Hek293T) | Potency (JEG-3) | Potency (OV90) | Potency (PA-1) | Potency (SKOV3) | Potency (Tov-21-G) | Potency (Tov112D)

CC1C/C=C/C(O)C(O)CC/C=C/c2cc(O)cc(O)c2C(=O)O1 (configuration not stated)
inactive: Potency (Hek293T) | Potency (JEG-3) | Potency (OV90) | Potency (PA-1) | Potency (SKOV3) | Potency (Tov-21-G) | Potency (Tov112D)

CC1=C2C(=O)C3[C@@H](CC=C4C[C@@H](O)CC[C@@]43C)[C@@H]2CC[C@]12O[C@@H]1C[C@H](C)CN[C@H]1[C@H]2C (some centres not stated)
inactive: Potency (Hek293T) | Potency (JEG-3) | Potency (OV90) | Potency (PA-1) | Potency (SKOV3) | Potency (Tov-21-G) | Potency (Tov112D)

COc1cc(CCNCc2ccccc2O)c(OC)cc1C#N
inactive: Potency (Hek293T) | Potency (JEG-3) | Potency (OV90) | Potency (PA-1) | Potency (SKOV3) | Potency (Tov-21-G) | Potency (Tov112D)

COC(=O)C1(C)CCC(O)C2(C)c3c(O)cc(C(C)C)cc3C(O)C(OC(C)=O)C12 (configuration not stated)
inactive: Potency (Hek293T) | Potency (JEG-3) | Potency (OV90) | Potency (PA-1) | Potency (SKOV3) | Potency (Tov-21-G) | Potency (Tov112D)

CC(C)(O)[C@H]1O[C@H]2CC[C@@]3(C)[C@@](O)(CC[C@H]4Cc5c([nH]c6ccccc56)[C@@]43C)C2=CC1=O
inactive: Potency (Hek293T) | Potency (JEG-3) | Potency (OV90) | Potency (PA-1) | Potency (SKOV3) | Potency (Tov-21-G) | Potency (Tov112D)

C[C@]12CC[C@@H](O)C[C@H]1CC[C@@H]1[C@@H]2CC[C@]2(C)C(=O)CC[C@@H]12
inactive: Potency (Hek293T) | Potency (JEG-3) | Potency (OV90) | Potency (PA-1) | Potency (SKOV3) | Potency (Tov-21-G) | Potency (Tov112D)

CCCCCCn1c(=O)c(C(=O)Nc2ccc(C(=O)OCCC)cc2)c(O)c2ccccc21
inactive: activity change, negative = cytotoxicity (Hek293T) 10.5% [at 11.6 µM] | activity change, negative = cytotoxicity (JEG-3) -0.73% [at 11.6 µM] | activity change, negative = cytotoxicity (OV90) 9.17% [at 11.6 µM] | activity change, negative = cytotoxicity (PA-1) 1.75% [at 11.6 µM] | activity change, negative = cytotoxicity (SKOV3) -0.233% [at 11.6 µM] | activity change, negative = cytotoxicity (Tov-21-G) 0.105% [at 11.6 µM] | activity change, negative = cytotoxicity (Tov112D) 27% [at 11.6 µM]
